GLP1R inv ag = acts as inverse agonist at human GLP-1 receptor | P43220 | HEK293 GLP-1R CRE-luciferase, luminescence, 24 h; GLP-1R form is constitutively active | Potency, µM (highest dose often 38.3 µM), for the others: at the top dose activity change, negative = inhibition, hits mostly inhibitors | actives 1.6% (n = 410,000) | AID 624417; note: % is set by controls: 0 for no effect and ±100 for the full control effect; nearly all actives have a fitted effect of over 55% in size
Target sequence (P43220 whole entry, looked up): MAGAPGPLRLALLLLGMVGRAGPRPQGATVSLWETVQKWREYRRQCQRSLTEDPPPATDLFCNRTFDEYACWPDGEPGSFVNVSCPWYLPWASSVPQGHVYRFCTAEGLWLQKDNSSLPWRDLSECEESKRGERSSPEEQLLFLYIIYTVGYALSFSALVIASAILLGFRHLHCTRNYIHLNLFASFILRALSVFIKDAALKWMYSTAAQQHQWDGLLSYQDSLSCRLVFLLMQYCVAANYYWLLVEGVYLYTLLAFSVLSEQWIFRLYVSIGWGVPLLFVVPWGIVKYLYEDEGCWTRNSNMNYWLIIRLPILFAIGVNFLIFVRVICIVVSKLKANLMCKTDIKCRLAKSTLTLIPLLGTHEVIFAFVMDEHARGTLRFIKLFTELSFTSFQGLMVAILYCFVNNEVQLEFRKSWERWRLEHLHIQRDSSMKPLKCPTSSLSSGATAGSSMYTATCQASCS
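Readout was luciferase luminescence, measured 12 min after detection reagent at room temperature. Beforehand, GLP-1R reporter HEK293 cells had sat 12 h, then received compounds for 24 hr at 37 deg C.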
GLP1R cytotox = cytotoxicity in counter-screen for GLP-1R inverse agonists | HEK293 cAMP-luciferase reporter cells, luminescence, 24 h | Potency, µM (titrated, usually from 38.3 µM), for the others: top-dose activity change, negative = inhibition, usual class: inhibitors | actives 0.13% (n = 410,000) | AID 624418;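 note: loss of luciferase light is scored as toxicity; % is set by controls: 0 for no effect and ±100 for the full control effect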
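Compound-treated cells are incubated 24 hr at 37 deg C under 5% CO2 after a 12 hour attachment period, then luciferase detection reagent is added and luminescence is measured following 12 min at room temperature; lowered signal indicates toxicity.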
BRCA1 expr up = increases BRCA1 expression. MCF7-BRCA1-FFLuc reporter, luminescence, 48 h; response scale: scaled: vehicle 0%, 10 µM genistein 100%. Potency, µM (titrated, usually from 46.1 µM), for inactives: at the top dose activation, most hits filed as activators. actives 1.1% (n = 380,000). AID 624202; note: nearly all actives have a fitted effect of over 80% in size
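Using MCF7 cells harboring a BRCA1 firefly luciferase reporter, plated 2 h before compound pinning, the screen measured luminescence after 48 h incubation. Responses were normalized to DMSO and 10 microM genistein, then fitted for concentration-effect.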
GLP1R ag = activates the human GLP-1 receptor. Potency, µM (series often up to 45.6 µM), inactives show top-dose activation, hits mostly activators. HEK293 GLP-1R CRE-luciferase, luminescence, 4-6 h; cells express a hypersensitive GLP-1R form. actives 0.007% (n = 380,000). P43220; note: % of control where 0% means no effect
Mito fusion yeast = mitochondrial division inhibition or fusion activation. S. cerevisiae fusion-defective mutant growth rescue, CellTiterGlo 48 h. Potency, µM (titrated, usually from 46.1 µM), without a hit: top-dose growth rescue (activation), usual class: activators. actives 0.23% (n = 320,000). AID 485298; note: % of control where 0% means no effect; nearly all actives have a fitted effect of over 45% in size
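Temperature-sensitive fusion-defective S. cerevisiae (e.g. fzo1-1, mgm1-5) were grown with compound in YPEG medium (3% ethanol, 3% glycerol) for 48 hours at 37C. Growth rescue was measured as viability by CellTiterGlo luminescence after 10 minutes at ambient.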
* = called active by the depositor; [ ] = another dose, or the depositor's remark. Shown are actives, neighbours in structure and some others; about 2.8% of the full set was active somewhere. Calls come from the whole dose curve; as a rule, active = well fitted curve in the direction sought with a large enough effect; inconclusive = small, poorly fitted or top-dose-only effect, or another doubt; inactive = no such curve, though single readings can be large; an effect the other way counts as inactive or inconclusive. Potency is the fitted concentration of half-maximal effect.

Screening CCCCOc1ccc(CSC2=NCCN2)cc1[N+](=O)[O-] returned GLP1R inv ag 10µM*, GLP1R cytotox inconclusive, BRCA1 expr up -77%, GLP1R ag -6% and Mito fusion yeast -14%.
Screening Cc1cc(Cl)ccc1OCC(=O)N1CCN(c2ncccn2)CC1 returned GLP1R inv ag -6%, GLP1R cytotox 0%, BRCA1 expr up 10%, GLP1R ag 9% and Mito fusion yeast 18%.
CC1CCCCC1NC(=S)Nc1ccc(Cl)cc1Cl (centres undefined) was read as GLP1R inv ag 11µM*, GLP1R cytotox inconclusive, BRCA1 expr up 2%, GLP1R ag 1% and Mito fusion yeast 2%.
For Cc1ccc(COn2c(-c3ccc(Cl)cc3)nc3ccc([N+](=O)[O-])cc32)cc1 the results were GLP1R inv ag 0%, GLP1R cytotox 0%, BRCA1 expr up 10µM*, GLP1R ag 2% and Mito fusion yeast 1%.
For CCOC(=O)N1CCN(S(=O)(=O)c2ccc(C(=O)N(CCN(C)C)c3nc4ccc(Cl)cc4s3)cc2)CC1 the results were GLP1R inv ag 8.9µM*, GLP1R cytotox 0%, BRCA1 expr up 90%, GLP1R ag -3% and Mito fusion yeast -3%.
`COC1CCN(C(=O)c2cc(COc3cc(C)ccc3C)on2)CC1` gave GLP1R inv ag inconclusive, GLP1R cytotox 1%, BRCA1 expr up 64% and GLP1R ag 9%.
Screening Cc1ccc(NC(=O)CCC(=O)c2cccs2)nc1 returned GLP1R inv ag 13%, GLP1R cytotox 7%, BRCA1 expr up 60%, GLP1R ag -26% and Mito fusion yeast 5%.
`CCOCCCNC(=O)c1cc(Sc2ccc(C)cc2)nc2ccccc12` gave GLP1R inv ag 10µM*, GLP1R cytotox 1%, BRCA1 expr up -14%, GLP1R ag 9% and Mito fusion yeast 14%.
`CS(=O)(=O)N(Cc1ccc(C(=O)Nc2ccccc2Sc2ccccc2)cc1)c1ccccc1` gave GLP1R inv ag inconclusive, GLP1R cytotox -9%, BRCA1 expr up -36%, GLP1R ag -2% and Mito fusion yeast 0%.
`CCOCCCNC(=O)/C(C#N)=C/c1ccc(Cl)c([N+](=O)[O-])c1` gave GLP1R inv ag 11µM*, GLP1R cytotox inconclusive, BRCA1 expr up -95%, GLP1R ag -8% and Mito fusion yeast 1%.
Screening COC(=O)c1cc(C(=O)OCC(=O)NC(=O)NCc2ccccc2)cc([N+](=O)[O-])c1 returned GLP1R inv ag 9%, GLP1R cytotox 2%, BRCA1 expr up 4%, GLP1R ag 4% and Mito fusion yeast -1%.
`CC12CCC(C(=O)NNc3ccc([N+](=O)[O-])cc3)(CC1=O)C2(C)C` (centres undefined) gave GLP1R inv ag 8.9µM*, GLP1R cytotox 10%, BRCA1 expr up -1%, GLP1R ag -8% and Mito fusion yeast 26%.
For O=S(=O)(c1ccccc1)N1CCC2(CC1)OCCN2S(=O)(=O)c1cccs1 the results were GLP1R inv ag 6%, GLP1R cytotox 10%, BRCA1 expr up -30%, GLP1R ag 2% and Mito fusion yeast -2%.
For Cc1ccc(Nc2cc(C(=O)NCc3cccs3)c3ccccc3n2)c(C)c1 the results were GLP1R inv ag 2µM* and GLP1R cytotox -10%.
O=C(CCCOc1ccccc1)Nc1cccc(S(=O)(=O)N2CCOCC2)c1 was read as GLP1R inv ag -27%, GLP1R cytotox 5%, BRCA1 expr up -1% and GLP1R ag 0%.
Screening Cc1c(C(=O)N2CCN(C)CC2)oc2ccc(Br)cc12 returned GLP1R inv ag -6%, GLP1R cytotox 2%, BRCA1 expr up 13µM*, GLP1R ag 14% and Mito fusion yeast -1%.
Screening Fc1ccc(-c2ccc(Nc3cccc(F)c3)nn2)cc1 returned GLP1R inv ag 14%, GLP1R cytotox -12%, BRCA1 expr up inconclusive, GLP1R ag 0% and Mito fusion yeast 19%.
For COc1ccc(C(=O)/C=C2/C(=O)Nc3ccccc32)cc1 the results were GLP1R inv ag inconclusive, GLP1R cytotox inconclusive, BRCA1 expr up -12%, GLP1R ag -2% and Mito fusion yeast -20%.
For CCOc1ccc(-c2cn(-c3ccc(OC)cc3)c(SCC(=O)Nc3ccccc3Cl)n2)cc1 the results were GLP1R inv ag -12% and GLP1R cytotox -5%.
For O=C1NC(=O)C(=CC=Cc2ccccc2)S1 the results were GLP1R inv ag -13%, GLP1R cytotox 0%, BRCA1 expr up 10µM* and GLP1R ag 5%.
O=[N+]([O-])c1cccc(/C=C/c2ccncc2)c1 was read as GLP1R inv ag 45%, GLP1R cytotox -15%, BRCA1 expr up 0%, GLP1R ag 18% and Mito fusion yeast -1%.
For Cc1cc(C)n(-c2nc3ccccc3nc2Nc2ccc3[nH]c(=O)[nH]c3c2)n1 the results were GLP1R inv ag 0%, GLP1R cytotox inconclusive, BRCA1 expr up -17%, GLP1R ag -5% and Mito fusion yeast -3%.
Screening COc1ccc(CN(C(=O)Cc2coc3ccc(C)cc23)C2CCS(=O)(=O)C2)cc1 (centres undefined) returned GLP1R inv ag 6% and GLP1R cytotox -7%.
c1csc(-c2nc3c4ccccc4c4ccccc4c3[nH]2)c1 was read as GLP1R inv ag 5µM*, GLP1R cytotox -20%, BRCA1 expr up -80%, GLP1R ag -9% and Mito fusion yeast 10%.
`O=C(c1coc2ccc(O)cc12)C1CC1` gave GLP1R inv ag 44%, GLP1R cytotox -1%, BRCA1 expr up 53%, GLP1R ag 16% and Mito fusion yeast -3%.
`COc1cccc(C2C(C#N)=C(N)OC3=C2C(=O)CC(c2ccco2)C3)c1OCc1ccc(F)cc1` (centres undefined) gave GLP1R inv ag inconclusive, GLP1R cytotox 8%, BRCA1 expr up -20%, GLP1R ag 1% and Mito fusion yeast 9%.
Screening COCCN(Cc1ccccc1)C(=O)c1cccc(S(=O)(=O)N2CCN(c3ccc(F)cc3)CC2)c1 returned GLP1R inv ag inconclusive, GLP1R cytotox 17%, BRCA1 expr up -34%, GLP1R ag 17% and Mito fusion yeast -3%.
`Cc1[nH]c2ccccc2c1-c1csc(NC(=O)CSCCO)n1` gave GLP1R inv ag inconclusive, GLP1R cytotox 1%, BRCA1 expr up -15%, GLP1R ag 3% and Mito fusion yeast 20µM*.
Cc1ccc(-c2onc(C)c2C)cc1S(=O)(=O)Nc1cccc(Cl)c1C was read as GLP1R inv ag 10µM* and GLP1R cytotox inconclusive.

High-throughput results as filed in PubChem.
